This note sets out measurements from PubChem BioAssay (Tox21).

Test [1] is described as follows: qHTS assay to identify small molecule antagonists of the estrogen receptor alpha (ER-alpha) signaling pathway using the BG1 cell line in the presence of 0.1 nM 17-beta-estradiol - cell viability counter screen (AID 1259241). Note: nearly all actives have a fitted effect of over 40% in size. Note: potency is the fitted concentration of half-maximal effect. The method in brief:
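VM7Luc4E2 cells (endogenous ER-alpha, 4×ERE-luciferase), hormone-starved 5 days in charcoal-stripped FBS, were treated with compounds plus 0.1 nM 17beta-estradiol for 22 hr at 37C; viability read in same wells as CellTiter-Fluor live-cell protease fluorescence.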
Background: In qHTS, concentration-response curves come from the screen itself.

Test [2] addresses Estrogen receptor (Homo sapiens) (UniProt P03372). The test can be described thus: qHTS assay to identify small molecule antagonists of the estrogen receptor alpha (ER-alpha) signaling pathway using the BG1 cell line in the presence of 0.1 nM 17-beta-estradiol (AID 1259244). Note: nearly all actives have a fitted effect of over 50% in size. Note: potency is the fitted concentration of half-maximal effect. The method in brief: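 Antagonist mode: compounds in DMSO are pinned onto VM7Luc4E2 reporter cells, 0.1 nM final 17beta-estradiol is added, and after 22 h at 37C luciferase luminescence is measured with ONE-Glo.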

The nature of test [3]: qHTS assay to identify small molecule HDAC inhibitors (AID 1259364).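 Note: wild-type HCT-116 cells with endogenous class I/II HDAC activity; top concentration of the series differs between compounds; nearly all actives have a fitted effect of over 45% in size.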 Put shortly: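 Cells (HCT-116, wild type) are seeded at 1,500 per well, incubated overnight, treated with compound in DMSO for 2 hr, then developed with HDAC-Glo I/II reagent for 30 min at room temperature.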
Test [4] in a line: qHTS assay to identify small molecule HDAC inhibitors - cell viability counter screen (AID 1259365). For activity change, negative = cytotoxicity: series mostly up to about 92 µM. Note: nearly all actives have a fitted effect of over 50% in size. Note: potency is the fitted concentration of half-maximal effect. The method in brief:
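Wild-type HCT-116 cells were seeded at 1,500 per well, incubated overnight at 37 C, then exposed to compounds in DMSO for 2hr. Viability was read by CellTiter-Glo luminescence after 30min at room temperature.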

A short description of test [5]: qHTS assay to identify small molecule agonists of the sonic hedgehog signaling (Shh) pathway - cell viability counter screen (AID 1259366). Note: nearly all actives have a fitted effect of over 50% in size. Note: potency is the fitted concentration of half-maximal effect. Put shortly: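 NIH/3T3-derived 3T3 Gli1-Luc cells (stable Gli1-responsive firefly luciferase reporter) were seeded, rested 4 hr at 37 C/5% CO2, then exposed to compounds in DMSO for 24 hr; viability was read by CellTiter-Fluor fluorescence in the same wells.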

Test [6] in a line: qHTS assay to identify small molecule antagonists of the sonic hedgehog signaling (Shh) pathway - cell viability counter screen (AID 1259367). Note: nearly all actives have a fitted effect of over 55% in size. Note: potency is the fitted concentration of half-maximal effect. The method in brief: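 Conditioned medium drove Shh signaling in 3T3 Gli1-Luc cells exposed to compounds at 37C and 5% CO2. Viability was determined from CellTiter-Fluor fluorescence, with reagent incubated 1 hr after 23 hr of treatment.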

Test [7] is described as follows: qHTS assay to identify small molecule agonists of the sonic hedgehog signaling (Shh) pathway (AID 1259368; calls by dose curve; note: nearly all actives have a fitted effect of over 15% in size; note: potency is the fitted concentration of half-maximal effect; for activity change: series mostly up to about 92 µM). The method in brief:
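Cells of a mouse NIH/3T3 clone stably expressing luciferase under the Gli1 transcriptional response element are exposed to test chemicals for 24 hr at 37 C. Pathway activation is detected as a rise in luminescence.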

For test [8], the target named is Androgen receptor (Homo sapiens) (UniProt P10275). The test can be described thus: qHTS assay to identify small molecule antagonists of the androgen receptor (AR) signaling pathway using the MDA cell line in the presence of 0.5 nM R1881 (AID 1259243). Note: nearly all actives have a fitted effect of over 50% in size. Note: potency is the fitted concentration of half-maximal effect. The method in brief:
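Stably transfected MDA-kb2 cells express luciferase from an MMTV promoter bearing both AR and GR response elements. Compounds plus 0.5 nM R1881 (final) were incubated 16 hr at 37C without CO2, then luminescence measured.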

Test [9] can be described thus: qHTS assay to identify small molecule phospholipidosis (PLD) inducers (AID 1259344; active = well fitted curve in the direction sought with a large enough effect; an effect the other way counts as inactive or inconclusive). Put shortly:
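After 4 h attachment on collagen I, HepG2 cells were dosed with compound alongside LipidTOX Red, kept 24 h at 37 C, fixed, and imaged for lamellar phospholipid pits.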

Test [10] is described as follows: qHTS assay to identify small molecule antagonists of the androgen receptor (AR) signaling pathway using the MDA cell line in the presence of 0.5 nM R1881 - cell viability counter screen (AID 1259242). Note: nearly all actives have a fitted effect of over 45% in size. Note: potency is the fitted concentration of half-maximal effect. Put shortly: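 Steps: plate MDA-kb2 cells, rest 5 hr at 37C without CO2; pin in compounds in DMSO; add R1881 to 0.5 nM final; incubate 16 hr; add CellTiter-Fluor, 30 min; read fluorescence.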

Several values for one entry are separate records, joined by “and”; a condition that tells them apart may be missing. Equal entries are not always repeated. Unmarked numbers belong to inactive results. Inconclusive results are not listed. Activity calls are given as the source filed them. Unless noted, calls come from the whole dose curve; as a rule, active = well fitted curve in the direction sought with a large enough effect in the repeat runs; inconclusive = weak or mixed curves; inactive = no such curve, though single readings can be large; an effect the other way counts as inactive or inconclusive.
% is set by controls: 0 for no effect and ±100 for the full control effect.

Sequence of Androgen receptor (Homo sapiens) (P10275 whole entry, looked up): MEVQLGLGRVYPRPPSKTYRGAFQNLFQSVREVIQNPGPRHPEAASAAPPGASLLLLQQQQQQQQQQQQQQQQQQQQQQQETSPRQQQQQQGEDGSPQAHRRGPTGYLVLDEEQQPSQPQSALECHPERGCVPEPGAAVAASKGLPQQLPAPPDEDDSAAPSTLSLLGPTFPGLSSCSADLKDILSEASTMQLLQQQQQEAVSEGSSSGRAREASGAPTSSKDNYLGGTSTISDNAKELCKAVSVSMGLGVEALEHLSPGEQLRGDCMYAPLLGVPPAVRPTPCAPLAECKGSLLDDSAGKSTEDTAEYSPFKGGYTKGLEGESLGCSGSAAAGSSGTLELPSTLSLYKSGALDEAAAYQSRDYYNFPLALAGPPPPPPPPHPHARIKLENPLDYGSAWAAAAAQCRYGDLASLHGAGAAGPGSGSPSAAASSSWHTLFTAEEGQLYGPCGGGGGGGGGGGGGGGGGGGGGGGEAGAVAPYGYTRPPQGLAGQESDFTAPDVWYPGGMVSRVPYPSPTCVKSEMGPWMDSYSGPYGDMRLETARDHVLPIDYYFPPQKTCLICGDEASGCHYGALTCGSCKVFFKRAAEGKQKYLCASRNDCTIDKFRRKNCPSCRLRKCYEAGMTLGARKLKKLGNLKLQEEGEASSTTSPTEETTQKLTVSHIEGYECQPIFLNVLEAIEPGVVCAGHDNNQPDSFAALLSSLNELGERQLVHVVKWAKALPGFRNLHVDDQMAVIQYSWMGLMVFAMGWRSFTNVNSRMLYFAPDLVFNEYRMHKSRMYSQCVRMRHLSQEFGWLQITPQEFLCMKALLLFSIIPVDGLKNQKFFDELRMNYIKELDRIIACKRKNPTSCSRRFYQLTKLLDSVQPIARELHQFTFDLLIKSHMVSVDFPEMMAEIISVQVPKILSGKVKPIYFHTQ
Sequence of Estrogen receptor (Homo sapiens) (P03372 whole entry, looked up): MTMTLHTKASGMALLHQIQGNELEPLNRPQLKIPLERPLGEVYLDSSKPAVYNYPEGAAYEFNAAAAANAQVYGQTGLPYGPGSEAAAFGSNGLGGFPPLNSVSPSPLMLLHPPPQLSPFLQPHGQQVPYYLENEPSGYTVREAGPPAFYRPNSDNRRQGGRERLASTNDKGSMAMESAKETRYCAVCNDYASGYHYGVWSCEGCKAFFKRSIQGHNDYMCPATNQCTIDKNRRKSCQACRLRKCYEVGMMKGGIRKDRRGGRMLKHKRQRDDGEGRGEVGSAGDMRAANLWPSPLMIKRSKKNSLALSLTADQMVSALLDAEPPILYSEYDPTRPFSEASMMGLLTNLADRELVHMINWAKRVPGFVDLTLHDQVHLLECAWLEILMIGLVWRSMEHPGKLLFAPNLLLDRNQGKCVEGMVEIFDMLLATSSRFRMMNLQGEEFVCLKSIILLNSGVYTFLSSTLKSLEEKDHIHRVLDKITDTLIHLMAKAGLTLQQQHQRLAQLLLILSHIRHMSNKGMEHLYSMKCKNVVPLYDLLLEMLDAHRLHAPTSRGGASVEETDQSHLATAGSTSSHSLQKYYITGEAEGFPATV

In the case of `CCCCCCCC`, the Potency result in test [1], in [2], in test [3], in [4], in test [5] and in [6] was “inactive” each time. For the same compound, the Potency result in test [7] was “inactive”.

On to `[Cl][Pt-2]([Cl])([Cl])[Cl]`, for which the Potency entry in [1], in test [2], in test [3], in test [4], in test [5] and in [7] was “inactive” throughout.

Turning to `Cc1cccc(C)c1NC(=O)c1ccc(N)cc1`, the Potency result in test [1], in test [8], in [2], in test [3], in test [4] and in test [5] was “inactive” each time. Besides, the Potency entry in test [6] and in [7] was “inactive” throughout.

Take `Clc1nnc(Cl)c2ccccc12`: the Potency entry in [1], in test [2], in test [3], in test [4], in [5] and in test [6] was “inactive” in each case. In addition, the Potency result in [7] was “inactive”.

In the case of `Oc1c(I)cc(Cl)c2cccnc12`, the Potency entry in test [1], in [9], in [3], in test [4] and in test [6] was “inactive” in each case. The Potency in test [8] was 27.3 µM (active) and 26.6 µM (active); in test [7], 38.5 µM (active).

With `Cc1nc2n(c(=O)c1CCN1CCC(c3noc4cc(F)ccc34)CC1)CCCC2`, the Potency result in test [1], in [9], in test [3], in test [4], in [5] and in [6] was “inactive” in each case. For the same compound, in test [7], the Potency entry was “inactive”.

For the compound `COc1cc2nc(N3CCN(C(=O)c4ccco4)CC3)nc(N)c2cc1OC`, the activity change, negative = cytotoxicity in test [1] is 2.36% [at 19 µM]; in test [4] it was -0.972% [at 19 µM]. Moreover, in test [2], the activity change, negative = inhibition is -15.5% [at 19 µM]. The Potency result in test [9] was “inactive”. Besides, the viability change, negative = cytotoxic in [6] was -24.8% [at 19 µM]. The activity change in [7] was -4.98% [at 18.9 µM, hits give high values].

On to `C#CC1(O)CC[C@H]2[C@@H]3CCC4=CCCC[C@@H]4[C@H]3CC[C@@]21C` (stereo not given in full), for which the Potency result in test [1], in test [2], in test [9], in [3] and in [7] was “inactive” in each case. Moreover, the Potency in test [4] is 29.8 µM (active); in [5], 26.6 µM (active).

Turning to `COc1cc(/C=C/c2ccccc2)oc(=O)c1`, the Potency result in test [1], in test [10], in test [4] and in test [6] was “inactive” throughout. Besides, the Potency in test [7] was 2.52 µM (active).

Consider `OCCN1CCN(CCCN2c3ccccc3Sc3ccc(C(F)(F)F)cc32)CC1`, for which the Potency entry in [1], in test [2], in test [3], in test [4], in test [6] and in test [7] was “inactive” each time.

With `c1ccc(SSc2ccccc2)cc1`, the Potency entry in test [1], in test [2], in [3], in [4], in test [5] and in [6] was “inactive” in each case. The Potency result in [7] was “inactive”.

In the case of `CNc1ccc([N+](=O)[O-])cc1`, the Potency in test [1] was 43.4 µM (active); in test [8], 15.4 µM (active); in test [5], 19.4 µM (active). Moreover, the Potency result in [2], in test [3], in test [4], in test [6] and in [7] was “inactive” each time.

As to `CCCCCCOC(=O)C(C)CC` (stereo not given), the Potency result in test [1], in test [8], in test [2], in [3], in test [4] and in [5] was “inactive” in each case. Moreover, the Potency entry in test [6] and in [7] was “inactive” in each case.

Turning to `O=C(O)Cc1ccccc1Nc1c(Cl)cccc1Cl`, the Potency entry in test [1], in [8], in [2], in test [9], in test [3] and in [4] was “inactive” each time. The Potency result in test [5], in test [6] and in [7] was “inactive” in each case.

For `CC[N+](CC)(CC)CCOc1ccc(/C=C/c2ccccc2)cc1`, the Potency entry in test [1], in test [9], in test [3], in test [4], in test [5] and in [6] was “inactive” throughout. Further, the Potency entry in test [7] is “inactive”. Moreover, the Potency in test [2] was 13.3 µM (active).

Turning to `O=C(/C=C/c1ccccc1)OC/C=C/c1ccccc1`, the Potency result in test [1], in test [8], in test [2], in test [3], in [4] and in test [6] was “inactive” each time. In test [7], the Potency entry is “inactive”.

`O=C(O)c1cc(=O)c2ccccc2o1`: the Potency result in test [1], in test [2], in [9], in test [3], in test [4] and in [5] was “inactive” in each case. The Potency entry in [6] and in test [7] was “inactive” throughout.

As to `C/C=C/C=C/COC(=O)C(C)C`, the Potency result in test [1], in [3], in test [4], in [5] and in [7] was “inactive” each time.

As to `COc1ccc2cc1Oc1ccc(cc1)C[C@H]1c3c(cc4c(c3Oc3cc5c(cc3OC)CCN(C)[C@@H]5C2)OCO4)CCN1C`, the Potency in test [10] is 21.1 µM (active); in [5], 11.9 µM (active); in [6] it was 15 µM (active). Further, the Potency result in test [3], in test [4] and in test [7] was “inactive” in each case.

As to `Cc1ccc(O)c(N)c1`, the Potency result in [1], in test [4] and in test [7] was “inactive” in each case. Further, the Potency is 43.3 µM (active) in [5] and 27.3 µM (active) in [6].

For the compound `CC(C)(C)c1ccc(C(O)CCCN2CCC(C(O)(c3ccccc3)c3ccccc3)CC2)cc1` (stereo not given), the Potency in test [10] was 16.8 µM (active). Besides, the Potency entry in test [9], in [3], in test [6] and in test [7] was “inactive” throughout.

Regarding `CC(C)=CCC1=C(O)c2ccccc2C(=O)C1=O`, the Potency result in test [8], in [4] and in test [7] was “inactive” in each case.

Take `CCOC(=O)c1ccc(C2CCC(NC[C@H](O)COc3ccc(O)c(NS(C)(=O)=O)c3)CC2)cc1` (stereo not given in full): the Potency entry in test [1], in [4] and in test [7] was “inactive” throughout. Moreover, in test [6], the Potency is 50.2 µM (active).

As to `O=[N+]([O-])c1cccc(C(F)(F)F)c1`, the Potency entry in test [1], in test [4], in test [5], in test [6] and in [7] was “inactive” each time.

Turning to `CCCCN(CCCC)CC(O)c1cc(Cl)cc2c1-c1ccc(Cl)cc1/C2=C/c1ccc(Cl)cc1` (stereo not given), the Potency result in [10], in [2], in test [3], in test [4] and in test [7] was “inactive” throughout. Besides, the Potency in test [5] is 26.6 µM (active).

For the compound `CC(CCc1ccccc1)NCC(O)c1ccc(O)c(C(N)=O)c1` (stereo not given), the Potency entry in test [9], in test [4] and in test [7] was “inactive” in each case. Moreover, in [6], the Potency is 17.2 µM (active).

Take `CCCCCC(C)OC(=O)COc1ccc(Cl)c2cccnc12` (stereo not given): the Potency result in [1], in test [3], in test [4], in [5], in [6] and in [7] was “inactive” in each case.
